Reference: PubChem BioAssay (NCI)
This is part of a sample that, as a whole, favours compounds with a hit. Of some 83,000 tested, about 20% had one in any assay.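 Percent growth is the endpoint: 0 to 100 indicates growth inhibition (40 means 60% inhibition), 0 means no net growth, and negative values indicate cell death.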

How the values were obtained:
Experiment in all cases: NCI-60 one-dose screen, 48 h (100 = growth as untreated, 0 = no growth, -100 = all killed); active = growth percent below 10; inactive = the rest
HCT-15 colon = settings: 10 µM unless noted
HT29 colon = settings: 10 µM unless noted
SNB-75 CNS = settings: 10 µM unless noted
SNB-19 CNS = settings: 10 µM unless noted
U251 CNS = settings: 10 µM unless noted
SK-MEL-5 melanoma = settings: 10 µM unless noted
UACC-62 melanoma = settings: 10 µM unless noted
LOX IMVI melanoma = settings: 10 µM
SK-MEL-28 melanoma = settings: 10 µM unless noted
PC-3 prostate = settings: 10 µM unless noted

Measured: growth

C(=C\c1ccncc1)/c1ccncc1
inactive: HCT-15 colon 96.3% | HT29 colon 99% | SNB-75 CNS 89.6% | SNB-19 CNS 94.5% | U251 CNS 97.1% | SK-MEL-5 melanoma 101% | UACC-62 melanoma 90.1% | LOX IMVI melanoma 94.2% | SK-MEL-28 melanoma 104%

O=C(Oc1ccccc1Cl)c1ccc(Cl)cc1Cl
inactive: HCT-15 colon 103% | HT29 colon 105% | SNB-75 CNS 91.8% | SNB-19 CNS 99.6% | U251 CNS 89.5% | PC-3 prostate 93.6% | LOX IMVI melanoma 104% | SK-MEL-28 melanoma 109%

O=Cc1ccc(Cl)c(Cl)c1
inactive: HCT-15 colon 110% | HT29 colon 106% | SNB-75 CNS 88.4% | SNB-19 CNS 111% | U251 CNS 104% | PC-3 prostate 94.6% | UACC-62 melanoma 102% | LOX IMVI melanoma 95% | SK-MEL-28 melanoma 107%

C=CCc1cc(OC)c(OC)c(OC)c1
inactive: HCT-15 colon 99.1% | HT29 colon 98% | SNB-75 CNS 101% | SNB-19 CNS 103% | U251 CNS 102% | PC-3 prostate 100% | UACC-62 melanoma 97.4% | LOX IMVI melanoma 102% | SK-MEL-28 melanoma 115%

O=c1nc(Nc2cccc(Cl)c2)oc2cc(Cl)oc(=O)c12
inactive: HCT-15 colon 83.4% | HT29 colon 85.5% | SNB-75 CNS 67.2% | SNB-19 CNS 94.3% | U251 CNS 79.6% | PC-3 prostate 61.8% | UACC-62 melanoma 78.7% | LOX IMVI melanoma 73.5% | SK-MEL-28 melanoma 85.5%

CCOc1ccncc1[N+](=O)[O-]
inactive: HCT-15 colon 110% | HT29 colon 107% | SNB-75 CNS 101% | SNB-19 CNS 125% | U251 CNS 96.9% | PC-3 prostate 106% | LOX IMVI melanoma 99.6% | SK-MEL-28 melanoma 102%

CCOS(=O)(=O)c1ccc([N+](=O)[O-])cc1
inactive: HCT-15 colon 110% | HT29 colon 94% | SNB-75 CNS 87% | SNB-19 CNS 101% | U251 CNS 99.2% | PC-3 prostate 97.9% | UACC-62 melanoma 101% | LOX IMVI melanoma 97.7% | SK-MEL-28 melanoma 107%

COc1ccc(Nc2cc(Cl)ccc2C(=O)O)cn1
inactive: HCT-15 colon 106% | HT29 colon 106% | SNB-75 CNS 99.4% | SNB-19 CNS 96.5% | U251 CNS 105% | PC-3 prostate 99% | UACC-62 melanoma 96.3% | LOX IMVI melanoma 98.1% | SK-MEL-28 melanoma 98.8%

C/C=C/C1OCC(CC)C(CCC)O1 (centres undefined)
inactive: HCT-15 colon 111% | HT29 colon 105% | SNB-75 CNS 90.2% | SNB-19 CNS 99.7% | U251 CNS 104% | PC-3 prostate 98.9% | UACC-62 melanoma 101% | LOX IMVI melanoma 113% | SK-MEL-28 melanoma 112%

CC(C)c1ncc([N+](=O)[O-])n1C
inactive: HCT-15 colon 101% | HT29 colon 108% | SNB-75 CNS 116% | SNB-19 CNS 111% | U251 CNS 104% | PC-3 prostate 102% | UACC-62 melanoma 107% | LOX IMVI melanoma 108% | SK-MEL-28 melanoma 119%

Cc1ccc2[nH]c3ccccc3c2c1
inactive: HCT-15 colon 79.6% | HT29 colon 102% | SNB-75 CNS 98.4% | SNB-19 CNS 105% | U251 CNS 96.2% | PC-3 prostate 89.1% | LOX IMVI melanoma 97% | SK-MEL-28 melanoma 111%

C=CC(C)C(C)(C)O (centres undefined)
inactive: HCT-15 colon 104% | HT29 colon 101% | SNB-75 CNS 101% | SNB-19 CNS 109% | U251 CNS 103% | PC-3 prostate 100% | UACC-62 melanoma 102% | LOX IMVI melanoma 99.2% | SK-MEL-28 melanoma 113%

Cc1c(Cl)cccc1N=C=S
inactive: HCT-15 colon 107% | HT29 colon 104% | SNB-75 CNS 70.6% | SNB-19 CNS 93.5% | U251 CNS 106% | PC-3 prostate 89.6% | UACC-62 melanoma 97.4% | LOX IMVI melanoma 103% | SK-MEL-28 melanoma 132%

CC(C)C1CCC(C)C(O)C1 (centres undefined)
inactive: HCT-15 colon 107% | HT29 colon 105% | SNB-75 CNS 91.1% | SNB-19 CNS 99.6% | U251 CNS 89% | PC-3 prostate 89% | LOX IMVI melanoma 99.6% | SK-MEL-28 melanoma 110%

O=C(O)c1cc(I)ccc1O
inactive: HCT-15 colon 101% | HT29 colon 104% | SNB-75 CNS 81.8% | SNB-19 CNS 93.1% | U251 CNS 100% | PC-3 prostate 104% | SK-MEL-28 melanoma 113%
